Measured values: paper PMC7862700, “An all-to-all approach to the identification of sequence-specific readers for epigenetic DNA modifications on cytosine”

Experiments:
Test in all cases: DAPPL (digital affinity profiling via proximity ligation, sequencing); 10 mM Tris-HCl pH 7.5, 50 mM NaCl, 1 mM DTT, 4% glycerol, room temperature, 30 min; GST-TFs on glutathione beads, 16-mer random dsDNA library, 0.1% formaldehyde crosslink after washing; high values mean tight binding
Conditions in all cases: protein: recombinant; tags: N-terminal GST; dsDNA, one strand shown
FLI1 = biological target: T1, FLI1 (Homo sapiens, UniProt Q01543 1-452)
T1 sequence: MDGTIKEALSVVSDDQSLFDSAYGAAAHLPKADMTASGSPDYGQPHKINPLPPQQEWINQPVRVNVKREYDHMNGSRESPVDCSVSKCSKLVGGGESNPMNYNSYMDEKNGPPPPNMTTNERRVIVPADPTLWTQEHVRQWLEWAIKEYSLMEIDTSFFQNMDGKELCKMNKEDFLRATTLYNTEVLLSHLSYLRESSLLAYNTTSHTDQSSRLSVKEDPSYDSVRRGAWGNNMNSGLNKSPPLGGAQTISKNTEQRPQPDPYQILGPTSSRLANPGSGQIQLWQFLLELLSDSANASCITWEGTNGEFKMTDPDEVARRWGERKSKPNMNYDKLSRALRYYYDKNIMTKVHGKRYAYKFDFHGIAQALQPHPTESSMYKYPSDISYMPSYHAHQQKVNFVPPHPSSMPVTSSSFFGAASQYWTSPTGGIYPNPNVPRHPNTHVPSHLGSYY
Summary of the method: (§1)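 Sequencing on an Illumina NextSeq500 followed washing, crosslinking with 0.1% formaldehyde, proximity ligation (BsaI/T4 ligase, 1 h, 37 °C) and PCR amplification of pools that had been incubated for 30 min at room temperature with 200 nmole of a random double-stranded 16-mer DNA library in Tris/NaCl/DTT/glycerol buffer. Each pool held DNA-barcoded human transcription factors, expressed in yeast as GST fusions and captured on glutathione beads, plus a tag-only sample. Binding signal is a hexamer's read frequency for a factor divided by its frequency in the tag-only sample.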

ELK1 = biological target: T2, ELK1 (Homo sapiens, UniProt P19419 1-428)
T2 sequence: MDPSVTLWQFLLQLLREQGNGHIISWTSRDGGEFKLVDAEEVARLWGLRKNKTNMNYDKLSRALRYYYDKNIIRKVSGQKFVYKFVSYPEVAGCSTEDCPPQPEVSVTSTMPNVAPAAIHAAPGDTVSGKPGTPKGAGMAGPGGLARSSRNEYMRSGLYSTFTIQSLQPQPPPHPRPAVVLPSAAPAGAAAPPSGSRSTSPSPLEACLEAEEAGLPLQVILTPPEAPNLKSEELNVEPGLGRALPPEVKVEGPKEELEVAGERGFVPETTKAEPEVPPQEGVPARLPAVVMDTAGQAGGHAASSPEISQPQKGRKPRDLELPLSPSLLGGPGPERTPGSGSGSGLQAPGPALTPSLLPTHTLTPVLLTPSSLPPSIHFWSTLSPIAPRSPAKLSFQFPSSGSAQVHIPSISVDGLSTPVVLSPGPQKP
Summary of the method: as §1

ERG = biological target: T3, ERG (Homo sapiens, UniProt P11308 1-479)
T3 sequence: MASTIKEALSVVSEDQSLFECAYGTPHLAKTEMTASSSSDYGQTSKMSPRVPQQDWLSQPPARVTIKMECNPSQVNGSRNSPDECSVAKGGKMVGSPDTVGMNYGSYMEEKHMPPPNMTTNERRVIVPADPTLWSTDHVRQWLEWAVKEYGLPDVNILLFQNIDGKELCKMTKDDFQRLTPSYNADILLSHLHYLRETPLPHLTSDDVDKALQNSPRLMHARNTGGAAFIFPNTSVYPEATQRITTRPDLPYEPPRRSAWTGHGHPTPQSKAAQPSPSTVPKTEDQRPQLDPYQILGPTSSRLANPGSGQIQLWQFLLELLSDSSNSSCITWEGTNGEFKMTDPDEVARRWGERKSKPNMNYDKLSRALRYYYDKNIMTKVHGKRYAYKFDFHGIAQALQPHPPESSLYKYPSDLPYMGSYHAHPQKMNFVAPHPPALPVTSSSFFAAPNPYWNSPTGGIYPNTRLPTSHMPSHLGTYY
Summary of the method: as §1

ELF1 = ELF1 (Homo sapiens, UniProt P32519 1-619)
Summary of the method: as §1

EHF = biological target: T4, EHF (Homo sapiens, UniProt Q9NZC4 1-300)
T4 sequence: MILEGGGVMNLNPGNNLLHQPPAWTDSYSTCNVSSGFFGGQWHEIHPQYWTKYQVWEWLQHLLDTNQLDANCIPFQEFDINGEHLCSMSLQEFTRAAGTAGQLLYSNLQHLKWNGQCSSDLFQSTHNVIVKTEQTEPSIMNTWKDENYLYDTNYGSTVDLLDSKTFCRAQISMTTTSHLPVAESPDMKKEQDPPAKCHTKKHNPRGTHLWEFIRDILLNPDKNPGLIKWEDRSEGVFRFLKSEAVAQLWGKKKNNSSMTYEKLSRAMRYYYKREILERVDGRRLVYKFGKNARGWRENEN
Summary of the method: as §1

SPIB = SPIB (Homo sapiens, UniProt Q01892 1-262)
Summary of the method: as §1

ELK3 = biological target: T5, ELK3 (Homo sapiens, UniProt P41970 1-407)
T5 sequence: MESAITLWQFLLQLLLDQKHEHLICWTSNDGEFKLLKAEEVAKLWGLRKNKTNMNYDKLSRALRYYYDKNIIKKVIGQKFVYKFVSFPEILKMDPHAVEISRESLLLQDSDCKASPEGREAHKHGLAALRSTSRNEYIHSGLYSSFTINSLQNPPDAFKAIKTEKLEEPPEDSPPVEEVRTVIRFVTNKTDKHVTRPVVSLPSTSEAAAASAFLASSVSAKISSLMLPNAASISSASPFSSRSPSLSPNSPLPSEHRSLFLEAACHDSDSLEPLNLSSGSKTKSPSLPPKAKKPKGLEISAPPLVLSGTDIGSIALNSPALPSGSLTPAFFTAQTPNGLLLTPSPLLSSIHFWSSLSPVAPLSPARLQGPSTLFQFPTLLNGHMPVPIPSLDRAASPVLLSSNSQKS
Summary of the method: as §1

FEV = biological target: T6, FEV (Homo sapiens, UniProt Q99581 1-238)
T6 sequence: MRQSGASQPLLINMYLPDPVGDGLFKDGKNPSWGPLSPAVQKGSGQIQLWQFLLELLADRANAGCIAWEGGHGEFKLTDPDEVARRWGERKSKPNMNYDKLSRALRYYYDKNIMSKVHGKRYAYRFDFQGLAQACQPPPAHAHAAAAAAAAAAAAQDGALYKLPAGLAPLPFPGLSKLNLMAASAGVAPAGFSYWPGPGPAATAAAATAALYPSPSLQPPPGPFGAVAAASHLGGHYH
Summary of the method: as §1

ETV5 = ETV5 (Homo sapiens, UniProt P41161 1-510)
Summary of the method: as §1

SPIC = biological target: T7, SPIC (Homo sapiens, UniProt Q8N5J4 1-248)
T7 sequence: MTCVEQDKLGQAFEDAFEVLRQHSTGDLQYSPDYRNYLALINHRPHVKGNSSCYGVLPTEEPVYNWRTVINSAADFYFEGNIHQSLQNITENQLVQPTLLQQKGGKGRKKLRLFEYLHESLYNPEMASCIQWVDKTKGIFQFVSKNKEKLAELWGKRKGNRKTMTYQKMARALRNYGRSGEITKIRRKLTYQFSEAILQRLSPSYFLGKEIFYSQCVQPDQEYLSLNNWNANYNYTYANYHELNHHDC
Summary of the method: as §1

ELF4 = ELF4 (Homo sapiens, UniProt Q99607 1-663)
Summary of the method: as §1

ETV1 = ETV1 (Homo sapiens, UniProt P50549 1-477)
Summary of the method: as §1

ETS2 = biological target: T8, ETS2 (Homo sapiens, UniProt P15036 1-469)
T8 sequence: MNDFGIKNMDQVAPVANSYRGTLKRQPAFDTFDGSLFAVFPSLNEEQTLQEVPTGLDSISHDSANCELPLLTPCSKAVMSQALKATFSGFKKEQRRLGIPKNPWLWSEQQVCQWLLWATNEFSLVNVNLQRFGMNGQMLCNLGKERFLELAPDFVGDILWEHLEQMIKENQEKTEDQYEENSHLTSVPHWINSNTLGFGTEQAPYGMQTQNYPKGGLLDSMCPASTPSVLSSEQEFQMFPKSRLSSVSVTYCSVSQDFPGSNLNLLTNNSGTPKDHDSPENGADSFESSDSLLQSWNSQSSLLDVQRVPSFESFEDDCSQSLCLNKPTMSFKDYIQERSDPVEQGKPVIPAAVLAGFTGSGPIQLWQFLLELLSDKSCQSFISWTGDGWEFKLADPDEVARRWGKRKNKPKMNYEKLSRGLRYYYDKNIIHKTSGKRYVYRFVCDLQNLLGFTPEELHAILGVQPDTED
Summary of the method: as §1

SPDEF = biological target: T9, SPDEF (Homo sapiens, UniProt O95238 1-335)
T9 sequence: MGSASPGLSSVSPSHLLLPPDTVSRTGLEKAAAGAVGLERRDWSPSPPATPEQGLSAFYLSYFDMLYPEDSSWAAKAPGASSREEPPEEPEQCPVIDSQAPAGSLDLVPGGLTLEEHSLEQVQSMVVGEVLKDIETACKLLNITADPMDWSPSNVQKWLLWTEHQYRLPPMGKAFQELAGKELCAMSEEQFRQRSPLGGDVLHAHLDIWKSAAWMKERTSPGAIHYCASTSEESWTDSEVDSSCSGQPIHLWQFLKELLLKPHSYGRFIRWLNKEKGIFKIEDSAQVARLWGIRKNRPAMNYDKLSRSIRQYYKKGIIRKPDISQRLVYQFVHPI
Summary of the method: as §1

ETV3 = biological target: T10, ETV3 (Homo sapiens, UniProt P41162-2 1-143)
T10 sequence: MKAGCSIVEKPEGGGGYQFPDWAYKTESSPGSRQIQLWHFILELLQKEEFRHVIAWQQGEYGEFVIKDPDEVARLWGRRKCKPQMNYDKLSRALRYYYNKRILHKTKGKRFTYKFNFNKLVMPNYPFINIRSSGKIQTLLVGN
Summary of the method: as §1

ETV6 = ETV6 (Homo sapiens, UniProt P41212 1-452)
Summary of the method: as §1

Chain of SPIB (Q01892 whole entry): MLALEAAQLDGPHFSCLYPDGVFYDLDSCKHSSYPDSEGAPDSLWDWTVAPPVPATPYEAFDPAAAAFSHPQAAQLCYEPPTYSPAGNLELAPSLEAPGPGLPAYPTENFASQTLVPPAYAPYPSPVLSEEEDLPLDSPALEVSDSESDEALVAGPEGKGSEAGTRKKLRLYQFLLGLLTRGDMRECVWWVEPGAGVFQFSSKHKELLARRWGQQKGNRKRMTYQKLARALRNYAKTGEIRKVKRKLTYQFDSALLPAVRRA
Chain of ETV5 (P41161 whole entry): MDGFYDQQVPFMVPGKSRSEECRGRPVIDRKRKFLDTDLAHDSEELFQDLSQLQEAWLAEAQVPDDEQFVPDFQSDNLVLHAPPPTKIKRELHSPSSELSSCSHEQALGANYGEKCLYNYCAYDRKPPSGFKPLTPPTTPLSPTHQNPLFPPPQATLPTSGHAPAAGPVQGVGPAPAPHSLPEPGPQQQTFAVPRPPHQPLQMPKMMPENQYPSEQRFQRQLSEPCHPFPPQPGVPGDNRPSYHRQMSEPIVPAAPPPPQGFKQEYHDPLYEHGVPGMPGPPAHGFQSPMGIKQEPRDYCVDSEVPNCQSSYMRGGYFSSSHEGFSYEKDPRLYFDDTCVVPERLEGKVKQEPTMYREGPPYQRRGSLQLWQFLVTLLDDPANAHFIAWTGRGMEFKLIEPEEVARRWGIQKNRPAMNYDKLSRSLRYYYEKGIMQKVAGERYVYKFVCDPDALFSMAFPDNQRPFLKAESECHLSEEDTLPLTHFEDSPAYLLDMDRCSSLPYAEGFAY
Chain of ELF4 (Q99607 whole entry): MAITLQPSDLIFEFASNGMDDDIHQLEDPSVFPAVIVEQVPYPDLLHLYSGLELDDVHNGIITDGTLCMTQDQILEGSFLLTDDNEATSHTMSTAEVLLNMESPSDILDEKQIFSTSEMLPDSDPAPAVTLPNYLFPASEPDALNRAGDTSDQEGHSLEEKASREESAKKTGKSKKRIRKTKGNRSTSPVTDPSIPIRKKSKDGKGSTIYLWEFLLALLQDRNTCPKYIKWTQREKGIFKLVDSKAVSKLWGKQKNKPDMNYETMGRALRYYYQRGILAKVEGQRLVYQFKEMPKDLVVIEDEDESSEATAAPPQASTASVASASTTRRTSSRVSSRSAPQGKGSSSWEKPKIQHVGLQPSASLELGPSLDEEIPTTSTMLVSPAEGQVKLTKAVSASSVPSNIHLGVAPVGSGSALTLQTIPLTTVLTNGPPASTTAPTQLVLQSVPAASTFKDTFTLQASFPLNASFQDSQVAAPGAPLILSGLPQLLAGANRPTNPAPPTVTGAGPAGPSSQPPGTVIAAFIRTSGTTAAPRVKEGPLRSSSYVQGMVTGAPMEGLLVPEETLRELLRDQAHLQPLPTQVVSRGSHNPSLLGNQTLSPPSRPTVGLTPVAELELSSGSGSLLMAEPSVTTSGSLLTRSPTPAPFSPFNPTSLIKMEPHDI
Chain of ETV6 (P41212 whole entry): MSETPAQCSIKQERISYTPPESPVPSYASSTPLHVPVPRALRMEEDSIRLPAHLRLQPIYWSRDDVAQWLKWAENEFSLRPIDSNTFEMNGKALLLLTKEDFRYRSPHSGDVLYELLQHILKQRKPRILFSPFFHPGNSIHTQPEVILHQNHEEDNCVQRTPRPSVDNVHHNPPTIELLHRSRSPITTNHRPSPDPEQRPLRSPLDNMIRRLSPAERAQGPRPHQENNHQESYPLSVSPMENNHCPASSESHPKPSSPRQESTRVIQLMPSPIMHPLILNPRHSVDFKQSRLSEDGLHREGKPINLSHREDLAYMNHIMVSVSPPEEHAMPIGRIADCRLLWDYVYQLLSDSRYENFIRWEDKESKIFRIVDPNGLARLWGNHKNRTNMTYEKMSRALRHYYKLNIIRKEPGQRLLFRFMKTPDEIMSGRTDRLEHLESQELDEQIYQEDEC
Chain of ELF1 (P32519 whole entry): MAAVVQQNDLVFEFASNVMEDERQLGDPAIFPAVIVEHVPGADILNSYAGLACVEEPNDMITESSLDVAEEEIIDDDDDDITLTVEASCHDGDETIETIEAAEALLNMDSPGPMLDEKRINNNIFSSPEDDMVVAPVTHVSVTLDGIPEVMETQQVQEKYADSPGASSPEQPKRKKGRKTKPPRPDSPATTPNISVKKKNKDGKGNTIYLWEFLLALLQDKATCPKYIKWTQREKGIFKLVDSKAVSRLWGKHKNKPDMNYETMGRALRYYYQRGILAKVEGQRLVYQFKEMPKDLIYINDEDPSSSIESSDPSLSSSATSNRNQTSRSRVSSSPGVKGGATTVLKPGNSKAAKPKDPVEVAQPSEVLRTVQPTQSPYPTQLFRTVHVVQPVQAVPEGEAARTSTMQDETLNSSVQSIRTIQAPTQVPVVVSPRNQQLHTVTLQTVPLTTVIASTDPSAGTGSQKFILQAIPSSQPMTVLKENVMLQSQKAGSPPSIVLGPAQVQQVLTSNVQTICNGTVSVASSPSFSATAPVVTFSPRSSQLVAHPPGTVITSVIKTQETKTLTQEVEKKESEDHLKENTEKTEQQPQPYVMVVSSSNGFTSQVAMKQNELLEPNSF
Chain of ETV1 (P50549 whole entry): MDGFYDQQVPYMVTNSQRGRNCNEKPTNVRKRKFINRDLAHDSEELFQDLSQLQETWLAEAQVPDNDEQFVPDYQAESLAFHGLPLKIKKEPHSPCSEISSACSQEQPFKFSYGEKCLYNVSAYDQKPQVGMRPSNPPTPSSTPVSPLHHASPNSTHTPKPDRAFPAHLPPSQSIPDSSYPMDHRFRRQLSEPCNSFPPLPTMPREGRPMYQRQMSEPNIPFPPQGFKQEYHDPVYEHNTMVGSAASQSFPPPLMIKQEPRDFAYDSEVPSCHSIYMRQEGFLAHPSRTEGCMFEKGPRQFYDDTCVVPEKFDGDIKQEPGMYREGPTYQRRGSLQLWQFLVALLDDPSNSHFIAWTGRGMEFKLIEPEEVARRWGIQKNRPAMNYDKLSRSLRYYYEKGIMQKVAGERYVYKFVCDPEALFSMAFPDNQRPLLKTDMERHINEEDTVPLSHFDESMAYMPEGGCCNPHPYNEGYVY

Q: With TGCCGG as the sequence, how does the binding signal (FLI1) read?
A: The binding signal was 1.11 fold enrichment (6-mer frequency, TF over GST control).

Q: What about the binding signal (ELK1) of the same sequence?
A: The binding signal was 1.09 fold enrichment (6-mer frequency, TF over GST control).

Q: What about the binding signal (ERG) of the same sequence?
A: The binding signal was 1.13 fold enrichment (6-mer frequency, TF over GST control).

Q: What about the binding signal (ELF1) of the same sequence?
A: Its binding signal is 1.02 fold enrichment (6-mer frequency, TF over GST control).

Q: And the binding signal (EHF)?
A: The binding signal was 1.03 fold enrichment (6-mer frequency, TF over GST control).

Q: What about the binding signal (SPIB) of the same sequence?
A: Its binding signal is 1.02 fold enrichment (6-mer frequency, TF over GST control).

Q: What about the binding signal (ELK3) of the same sequence?
A: The binding signal was 1.02 fold enrichment (6-mer frequency, TF over GST control).

Q: And the binding signal (FEV)?
A: The binding signal was 1.26 fold enrichment (6-mer frequency, TF over GST control).

Q: What about the binding signal (ETV5) of the same sequence?
A: The binding signal was 1.04 fold enrichment (6-mer frequency, TF over GST control).

Q: What about the binding signal (SPIC) of the same sequence?
A: The binding signal was 1.09 fold enrichment (6-mer frequency, TF over GST control).

Q: What about the binding signal (ELF4) of the same sequence?
A: Its binding signal is 1.04 fold enrichment (6-mer frequency, TF over GST control).

Q: And the binding signal (ETV1)?
A: The binding signal was 1.11 fold enrichment (6-mer frequency, TF over GST control).

Q: And the binding signal (ETS2)?
A: The binding signal was 1 fold enrichment (6-mer frequency, TF over GST control).

Q: And the binding signal (SPDEF)?
A: The binding signal was 1.21 fold enrichment (6-mer frequency, TF over GST control).

Q: And the binding signal (ETV3)?
A: The binding signal was 1.21 fold enrichment (6-mer frequency, TF over GST control).

Q: What about the binding signal (ETV6) of the same sequence?
A: Its binding signal is 1.13 fold enrichment (6-mer frequency, TF over GST control).
